Experimental data published in PubChem BioAssay AID1379 (National Center for Advancing Translational Sciences (NCATS), 2008).
The whole screen tested about 200,000 compounds, of which about 560 (0.28%) were called active. The sample holds actives, similar compounds and a random draw of the others, so the mix is not that of the screen. Values without a mark were called inactive. The call rests on the fitted dose curve; in most records, active means well fitted inhibition curve with a large enough effect; inconclusive means small, poorly fitted or top-dose-only effect; inactive means flat fitted curve, though single readings scatter.

Target: Luciferin 4-monooxygenase (Photuris pensylvanica) (UniProt Q27757)
Assay: Counterscreen for Luciferase (Kinase-Glo TM) Inhibition; further: nearly all actives have a fitted effect of over 60% in size
Conditions: ATP luminescence, 8 min; series mostly up to 38.3 µM; activity change, negative = inhibition: at the top concentration
Protocol: NCGC Assay Overview: NIH Molecular Libraries Screening Centers Network [MLSCN] NIH Chemical Genomics Center [NCGC] MLSCN Grant: None Luciferase (Kinase-Glo, Promega Corporation) was assayed for its ability to generate light using ATP and luciferin as substrates. The ATP concentration in the assay (10 uM) was within the linear range of enzyme activity for the assay conditions used.
NCGC Assay Protocol Summary: Four uL of substrate mix (final concentration, 50 mM imidazole pH 7.2, 50 mM KCl, 7 mM MgCl2, 10 uM ATP, 0.01% Tween 20, 0.05% BSA) was dispensed into white 1536 well plates. Twenty-three nL of compound was delivered by a pin tool and 2 uL of luciferase detection mix (Kinase-Glo, Promega)) was added. Following 8-minute incubation at ambient temperature, luminescence was measured by a ViewLux (Perkin Elmer) at 5 seconds exposure/plate.
On the % scale 0 is the no-effect control and ±100 the full control effect; potency means the concentration at half of the fitted maximal effect.

| Compound | activity change, negative = inhibition | Potency |
| --- | --- | --- |
| COc1ccc(-c2c(C)cc3oc(=O)cc(-c4ccccc4)c3c2C)cc1C=O | 4.99% [at 39.9 µM] |  |
| COc1cccc(/C=N/Nc2cc(C)nc(-c3ccccc3O)n2)c1O | -0.876% |  |
| O=C(O)C1CCCN(CCC=C(c2ccccc2)c2ccccc2)C1 (stereo not drawn) | -0.135% |  |
| COC(=O)N1C(/C=C/C=C/c2ccc(OC)cc2)=Cc2ccccc2C1CC(C)=O (stereo not drawn) | -3.85% [at 7.66 µM] |  |
| COc1ccc2nc(Nc3nc4cc5c(cc4s3)OCCO5)sc2c1 | 1.58% |  |
| O=C(Nc1nnc(C2CC2)s1)c1ccccn1 |  | 10 µM (active) |
| CC1(OC(=O)C2CCCC2)C(=O)C=C2C=C(c3ccc(C#N)cc3)OC=C2C1=O (stereo not drawn) | -2.28% |  |
| CCCCCCCC/C=C\CCCCCCCC(=O)OC[C@H](CO)OC(C)=O | 2.45% |  |
| COC(=O)CCCC1=CC2=CC(=O)C(C)(OC(=O)c3cccs3)C(=O)C2=CN1c1ccc(CO)cc1 (stereo not drawn) | -0.663% [at 7.66 µM] |  |
| COc1ccc(C2=NOC3(CC(=O)N(c4ccc(C)cc4)C3=O)C2)cc1 (stereo not drawn) | -2.28% |  |
| O=c1c(O)c(Br)ccc2c(Br)c(O)c(O)c(O)c12 | -3.69% |  |
| C[C@H]1Cc2c(-c3ccccc3)nc3c(c2CO1)CN(S(=O)(=O)c1ccc(Cl)c2nonc12)CC3 | -6.5% [at 7.66 µM] |  |
| CC(=O)[C@H](C(c1ccccc1)N1CCOCC1)N1CCOCC1 (stereo partly drawn) | -6.68% [at 7.66 µM] |  |
| COCCN1C(=O)N[C@@H](CCc2ccccc2)[C@H](C(C)=O)[C@H]1C | -8.66% [at 7.66 µM] |  |
| N/C(=N\OC(=O)Cc1ccc([N+](=O)[O-])cc1)c1ccccn1 | -13.1% |  |
| CC(C)(C)OC(=O)NCCCCC1=CC2=CC(=O)C(C)(OC(=O)c3cccs3)C(=O)C2=CO1 (stereo not drawn) | -0.695% |  |
| CC/C=C\C/C=C\C/C=C\C/C=C\C/C=C\C/C=C\CCC(=O)NC(C)C(=O)O (stereo not drawn) | 1.38% |  |
| COc1ccc(-c2noc(-c3ccc(C)cc3)n2)cc1 | -1.12% |  |
| CCOC(=O)C1C/C(=C\C(C)=O)c2cccc(C(F)(F)F)c2O1 (stereo not drawn) | 6.29% [at 39.9 µM] |  |
| COc1ccccc1C(=O)Nc1ccc(NC(=O)c2ccco2)c(C)c1 |  | 10 µM (active) |
| C[C@H]1Cc2c(COc3ccccc3)nc3c(c2CO1)CN(C(=O)NCc1ccco1)CC3 | -0.257% [at 7.66 µM] |  |
| c1ccc(-c2noc(-c3cccs3)n2)nc1 |  | 12.6 µM (active) |
| COc1cccc(-c2cc(=O)c3cc(NC(=O)c4ccc(C)cc4)ccc3[nH]2)c1 | -2.75% [at 39.9 µM] |  |
